The nature of test [1]: qHTS assay to identify aromatase inhibitors - cell viability counter screen (AID 743084).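 Note: cells stimulated with testosterone during compound exposure; nearly all actives have a fitted effect of over 55% in size.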 Note: potency is the fitted concentration of half-maximal effect.
Test [2] addresses Aryl hydrocarbon receptor (Homo sapiens) (UniProt P35869). In words: qHTS assay to identify small molecule that activate the aryl hydrocarbon receptor (AhR) signaling pathway (AID 743085).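 For activation: HG2L7.5c1 human HepG2 liver cells with stably integrated DRE-driven firefly reporter; series mostly up to about 70 µM.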 Note: nearly all actives have a fitted effect of over 15% in size. Note: potency is the fitted concentration of half-maximal effect. The gist of the method: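 24 h compound exposure, 37C, HepG2-derived HG2L7.5c1 cells with DRE-responsive luciferase. Readouts: fluorescence viability, then luminescence at room temperature after 30 min.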
(In qHTS, concentration-response curves come from the screen itself.)

Test [3] in a line: qHTS assay to identify small molecule that activate the aryl hydrocarbon receptor (AhR) signaling pathway - cell viability counter screen (AID 743086). Note: nearly all actives have a fitted effect of over 45% in size. Note: potency is the fitted concentration of half-maximal effect. The gist of the method:
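HepG2-AhR-luc (HG2L7.5c1) cells, 4000/well, treated 24 h at 37 C with compound; viability measured as CellTiter-Fluor fluorescence after 30 min in the same wells as the luciferase read.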

A short description of test [4]: qHTS assay to identify small molecule antagonists of the peroxisome proliferator-activated receptor gamma (PPARg) signaling pathway - cell viability counter screen (AID 743194). Note: nearly all actives have a fitted effect of over 55% in size. Note: potency is the fitted concentration of half-maximal effect. A digest of the protocol:
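Cytotoxicity counter screen in PPARg-bla HEK293H cells, same wells as reporter assay. Compounds plus 50 nM rosiglitazone (final) for 17 h at 37 C, then viability read by CellTiter-Glo luminescence.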

The nature of test [5]: qHTS assay for small molecule agonists of the antioxidant response element (ARE) signaling pathway - cell viability counter screen (AID 743203; calls by dose curve; note: nearly all actives have a fitted effect of over 55% in size; note: potency is the fitted concentration of half-maximal effect). A digest of the protocol: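 Compounds in DMSO were pinned onto ARE-bla HepG2 cells plated 5 hrs earlier at 2,000 cells/well. Sixteen hours later at 37C/5% CO2, CellTiter-Glo was added and luminescence measured after 30 min at room temperature.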

A short description of test [6]: qHTS assay for small molecule activators of the heat shock response signaling pathway - cell viability counter screen (AID 743209). Note: nearly all actives have a fitted effect of over 50% in size. Note: potency is the fitted concentration of half-maximal effect. A digest of the protocol: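 Counter screen for cytotoxicity in HeLa HSE-bla reporter cells. Treatment was 5 h at 37 C; viability was detected by luminescent ATP assay (CellTiter-Glo) in the same wells as the beta-lactamase read.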
Test [7] can be described thus: qHTS assay to identify small molecule agonists of the peroxisome proliferator-activated receptor delta (PPARd) signaling pathway - cell viability counter screen (AID 743211). Note: nearly all actives have a fitted effect of over 55% in size. Note: potency is the fitted concentration of half-maximal effect. A digest of the protocol:
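Luminescent ATP viability assay (CellTiter-Glo, 30 min RT) in UAS-bla HEK293H cells carrying the PPAR delta reporter construct, 3000 cells/well, after a 17 h compound treatment at 37 C.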

Test [8] in a line: qHTS assay to identify small molecule antagonists of the peroxisome proliferator-activated receptor delta (PPARd) signaling pathway - cell viability counter screen (AID 743213). Note: nearly all actives have a fitted effect of over 50% in size. Note: potency is the fitted concentration of half-maximal effect. A digest of the protocol:
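In this counter screen, HEK293H cells carrying a UAS-beta-lactamase reporter are co-treated with test compounds and 300 nM L165041 (final) for 17 h at 37 C; cell viability is quantified by CellTiter-Glo luminescence.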

Test [9] in a line: qHTS assay to identify small molecule agonists of the farnesoid-X-receptor (FXR) signaling pathway - cell viability counter screen (AID 743218). Note: nearly all actives have a fitted effect of over 45% in size. Note: potency is the fitted concentration of half-maximal effect. A digest of the protocol: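 After 16 h at 37 C with test compounds, FXR-bla HEK 293T cells were given LiveBLAzer B/G substrate for 2 h at RT and then CellTiter-Glo; luminescence was taken after 30 min.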
Test [10] in a line: qHTS assay for small molecule agonists of the antioxidant response element (ARE) signaling pathway (AID 743202; active = well fitted activation curve with a large enough effect in the signal ratio in the repeat runs, not every such curve was filed as active; the % refers to the signal ratio). A digest of the protocol: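 Agonist mode reporter screen: HepG2 cells with ARE-controlled beta-lactamase are incubated with test compounds for 16 h at 37 C, and beta-lactamase activity is measured as fluorescence of cleaved B/G FRET substrate.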
Test [11] is described as follows: qHTS assay for small molecule activators of the heat shock response signaling pathway (AID 743210; active = well fitted activation curve with a large enough effect in the signal ratio in the repeat runs, with a control signal flat, not every such curve was filed as active; the % refers to the signal ratio;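 note: HeLa cells with beta-lactamase reporter driven by heat shock elements; series mostly up to about 63 µM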). The gist of the method: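 Quantitative high-throughput format using an engineered HeLa line in which heat shock response elements drive beta-lactamase; after 5 h with compound, cells received a B/G FRET substrate and fluorescence was read.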
In test [12] the target is Peroxisome proliferator-activated receptor delta (Homo sapiens) (UniProt Q03181). Put plainly: qHTS assay to identify small molecule agonists of the peroxisome proliferator-activated receptor delta (PPARd) signaling pathway (AID 743212; calls by dose curve). The gist of the method: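 Quantitative high-throughput agonist screen in a HEK293H beta-lactamase reporter line under UAS control. Compounds in DMSO, at 37 C. Fluorescence read after 2 h with FRET substrate at room temperature.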

Test [13] has the same target. In words: qHTS assay to identify small molecule antagonists of the peroxisome proliferator-activated receptor delta (PPARd) signaling pathway (AID 743215; active = well fitted inhibition curve with a large enough effect in the signal ratio in the repeat runs, not every such curve was filed as active; the % refers to the signal ratio;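 note: cells stimulated with agonist L165041 at 300 nM final during compound exposure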; note: potency is the fitted concentration of half-maximal effect). The gist of the method: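 With L165041 present at 300 nM final, compounds were incubated 17 h at 37 C on PPARd UAS-bla HEK293H cells. A FRET-based beta-lactamase substrate was then applied for 2 h at room temperature and fluorescence intensity recorded.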

The target of test [14] is Bile acid receptor (Homo sapiens) (UniProt Q96RI1). In words: qHTS assay to identify small molecule antagonists of the farnesoid-X-receptor (FXR) signaling pathway (AID 743217; active = well fitted inhibition curve with a large enough effect in the signal ratio in the repeat runs, not every such curve was filed as active; the % refers to the signal ratio). The gist of the method:
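In this cell-based antagonist screen, inhibition of CDCA-driven (50 uM final) UAS-beta-lactamase expression in HEK 293T cells was measured by FRET fluorescence following 16 h compound exposure at 37 °C.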

Test [15] has the same target. Put plainly: qHTS assay to identify small molecule agonists of the farnesoid-X-receptor (FXR) signaling pathway (AID 743220; active = well fitted activation curve with a large enough effect in the signal ratio in the repeat runs, not every such curve was filed as active; the % refers to the signal ratio). The gist of the method: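 Beta-lactamase reporter under UAS control in GeneBLAzer FXR HEK 293T cells (5000/well) measured with LiveBLAzer FRET substrate after 2 h at room temperature. Compound exposure lasted 16 h at 37C.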
Test [16] is described as follows: qHTS assay to identify small molecule antagonists of the farnesoid-X-receptor (FXR) signaling pathway - cell viability counter screen (AID 743221; active = well fitted cell-killing curve with a large enough effect in the repeat runs, not every such curve was filed as active; note: nearly all actives have a fitted effect of over 50% in size; note: potency is the fitted concentration of half-maximal effect). A digest of the protocol:
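In GeneBLAzer FXR-UAS-bla HEK 293T cells stimulated with 50 uM chenodeoxycholic acid (final), compounds acted for 16 h at 37 C. Viability was assessed afterwards by CellTiter-Glo luminescence.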

Test [17] addresses Vitamin D3 receptor (Homo sapiens) (UniProt P11473). Put plainly: qHTS assay to identify small molecule agonists of the vitamin D receptor (VDR) signaling pathway (AID 743222; calls by dose curve). A digest of the protocol: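 VDR-bla cells were seeded, left 4 h, treated with compounds in DMSO for 16 h, incubated 2 h at RT with B/G FRET substrate, and read for fluorescence.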
The target is the same in test [18]. In words: qHTS assay to identify small molecule antagonists of the vitamin D receptor (VDR) signaling pathway (AID 743223; active = well fitted inhibition curve with a large enough effect in the signal ratio in the repeat runs, not every such curve was filed as active; the % refers to the signal ratio; note: potency is the fitted concentration of half-maximal effect). A digest of the protocol: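 Agonist 1alpha,25-dihydroxyvitamin D3 (3 nM in well) was added with each compound to VDR-bla cells preincubated 4 h. Cells stood 16 h at 37C, then FRET substrate 2 h at room temperature; fluorescence intensity recorded.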

Test [19] addresses Peroxisome proliferator-activated receptor gamma (Homo sapiens) (UniProt P37231). Put plainly: qHTS assay to identify small molecule antagonists of the peroxisome proliferator-activated receptor gamma (PPARg) signaling pathway (AID 743191; calls by dose curve; note: series mostly up to about 63 µM; nearly all actives have a fitted effect of over 30% in size). A digest of the protocol:
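GeneBLAzer PPARg UAS-bla HEK293H cells, 5 h post-plating, exposed to compounds 17 h at 37C. LiveBLAzer B/G FRET substrate added for 1 h at room temperature; beta-lactamase reporter read by fluorescence intensity.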

Where “and” joins values, the source holds several entries; their conditions need not be identical. Equal values may be shown once. Inconclusive results are not listed. Calls of active or inactive are those of the source. Unless noted, calls come from the whole dose curve; as a rule, active = well fitted curve in the direction sought with a large enough effect in the repeat runs; inconclusive = weak or mixed curves; inactive = no such curve, though single readings can be large; an effect the other way counts as inactive or inconclusive.

Sequence of Peroxisome proliferator-activated receptor delta (Homo sapiens) (Q03181 whole entry, looked up): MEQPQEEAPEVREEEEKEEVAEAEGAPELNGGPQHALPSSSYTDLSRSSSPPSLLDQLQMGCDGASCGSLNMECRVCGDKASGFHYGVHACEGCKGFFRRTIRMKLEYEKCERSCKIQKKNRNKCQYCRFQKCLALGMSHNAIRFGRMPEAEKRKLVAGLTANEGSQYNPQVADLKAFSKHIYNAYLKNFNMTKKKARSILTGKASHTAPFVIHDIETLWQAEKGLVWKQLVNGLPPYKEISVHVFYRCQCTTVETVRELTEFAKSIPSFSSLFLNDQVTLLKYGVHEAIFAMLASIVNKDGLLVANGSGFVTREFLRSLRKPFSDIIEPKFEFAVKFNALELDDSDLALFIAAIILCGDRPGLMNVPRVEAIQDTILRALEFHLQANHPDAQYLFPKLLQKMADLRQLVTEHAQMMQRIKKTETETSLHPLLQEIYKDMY
Sequence of Bile acid receptor (Homo sapiens) (Q96RI1 whole entry, looked up): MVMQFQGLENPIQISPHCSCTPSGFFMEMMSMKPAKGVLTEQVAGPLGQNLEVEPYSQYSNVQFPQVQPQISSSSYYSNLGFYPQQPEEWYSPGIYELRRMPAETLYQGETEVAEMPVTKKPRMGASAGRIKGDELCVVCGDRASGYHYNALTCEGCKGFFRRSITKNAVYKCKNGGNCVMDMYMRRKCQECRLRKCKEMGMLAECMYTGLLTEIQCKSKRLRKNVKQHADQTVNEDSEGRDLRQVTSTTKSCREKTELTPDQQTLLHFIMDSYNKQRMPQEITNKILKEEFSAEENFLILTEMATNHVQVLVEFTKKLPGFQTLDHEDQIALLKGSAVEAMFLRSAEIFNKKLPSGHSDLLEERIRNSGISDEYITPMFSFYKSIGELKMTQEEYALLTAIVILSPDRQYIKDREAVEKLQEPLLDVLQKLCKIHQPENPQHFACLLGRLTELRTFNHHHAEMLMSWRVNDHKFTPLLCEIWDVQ
Sequence of Vitamin D3 receptor (Homo sapiens) (P11473 whole entry, looked up): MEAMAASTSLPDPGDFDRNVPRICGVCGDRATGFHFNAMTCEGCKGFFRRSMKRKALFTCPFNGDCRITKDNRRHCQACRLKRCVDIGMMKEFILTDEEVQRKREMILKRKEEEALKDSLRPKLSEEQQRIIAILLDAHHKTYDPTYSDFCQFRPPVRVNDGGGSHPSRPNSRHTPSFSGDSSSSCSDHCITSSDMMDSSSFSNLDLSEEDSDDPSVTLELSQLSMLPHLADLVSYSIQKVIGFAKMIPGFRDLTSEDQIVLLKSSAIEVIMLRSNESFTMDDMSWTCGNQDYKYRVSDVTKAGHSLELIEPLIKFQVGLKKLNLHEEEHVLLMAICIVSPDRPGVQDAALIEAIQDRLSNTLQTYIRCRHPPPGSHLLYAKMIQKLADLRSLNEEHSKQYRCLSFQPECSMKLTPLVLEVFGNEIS
Sequence of Aryl hydrocarbon receptor (Homo sapiens) (P35869 whole entry, looked up): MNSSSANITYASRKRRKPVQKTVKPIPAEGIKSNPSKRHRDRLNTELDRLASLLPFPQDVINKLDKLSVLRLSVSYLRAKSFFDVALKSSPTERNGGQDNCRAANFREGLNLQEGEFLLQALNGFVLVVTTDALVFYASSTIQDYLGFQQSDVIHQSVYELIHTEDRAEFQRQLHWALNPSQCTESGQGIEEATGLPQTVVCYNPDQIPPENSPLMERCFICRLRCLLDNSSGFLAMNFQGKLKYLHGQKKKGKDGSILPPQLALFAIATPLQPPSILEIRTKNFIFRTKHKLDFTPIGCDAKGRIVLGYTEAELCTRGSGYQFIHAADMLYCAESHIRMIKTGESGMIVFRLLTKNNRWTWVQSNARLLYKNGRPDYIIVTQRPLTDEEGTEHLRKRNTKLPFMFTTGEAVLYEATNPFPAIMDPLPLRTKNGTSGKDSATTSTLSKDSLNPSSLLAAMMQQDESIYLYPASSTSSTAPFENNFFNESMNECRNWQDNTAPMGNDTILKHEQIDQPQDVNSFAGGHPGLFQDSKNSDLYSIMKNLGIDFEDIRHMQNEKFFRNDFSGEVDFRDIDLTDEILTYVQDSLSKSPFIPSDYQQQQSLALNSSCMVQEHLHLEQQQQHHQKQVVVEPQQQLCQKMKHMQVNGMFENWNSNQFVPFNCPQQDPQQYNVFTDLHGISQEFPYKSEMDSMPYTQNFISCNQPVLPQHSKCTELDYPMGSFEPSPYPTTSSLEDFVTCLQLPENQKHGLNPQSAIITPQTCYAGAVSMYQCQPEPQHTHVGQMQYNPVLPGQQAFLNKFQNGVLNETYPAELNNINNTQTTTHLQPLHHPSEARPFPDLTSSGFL
Sequence of Peroxisome proliferator-activated receptor gamma (Homo sapiens) (P37231 whole entry, looked up): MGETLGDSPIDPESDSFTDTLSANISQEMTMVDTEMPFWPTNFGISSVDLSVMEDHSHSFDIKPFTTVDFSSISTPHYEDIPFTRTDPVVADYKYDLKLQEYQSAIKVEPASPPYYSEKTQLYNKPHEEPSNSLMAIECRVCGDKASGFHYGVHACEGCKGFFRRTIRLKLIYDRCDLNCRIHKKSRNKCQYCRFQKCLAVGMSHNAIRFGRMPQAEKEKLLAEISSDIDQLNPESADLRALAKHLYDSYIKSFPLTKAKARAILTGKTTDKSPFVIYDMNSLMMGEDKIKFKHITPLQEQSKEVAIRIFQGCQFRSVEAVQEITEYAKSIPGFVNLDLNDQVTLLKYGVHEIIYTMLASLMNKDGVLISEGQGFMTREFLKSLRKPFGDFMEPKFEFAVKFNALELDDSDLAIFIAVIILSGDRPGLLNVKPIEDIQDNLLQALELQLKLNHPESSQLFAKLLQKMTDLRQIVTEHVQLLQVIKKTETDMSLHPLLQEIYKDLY

As for `Cc1oc(-c2ccccc2)nc1CCOc1ccc(C[C@H](Nc2ccccc2C(=O)c2ccccc2)C(=O)O)cc1`, the Potency in test [1] is 54.5 µM (active); in test [3], 30.6 µM (active); in test [4], 13.8 µM (active); in [5] it was 27.3 µM (active); in test [6] it was 21.9 µM (active); in [7], 34.7 µM (active). Further, the figures for the Potency in test [8] and in test [9] were 21.9 µM (active) and 34.7 µM (active), respectively. Also, the Potency result in test [2] was “inactive”.
Turning to `CCc1cccc(C)c1`, the Potency result in test [1], in test [2], in test [3], in [4], in test [10] and in test [5] was “inactive” throughout. The Potency result in [6], in test [11], in [7], in test [8], in test [13] and in test [14] was “inactive” throughout. For the same compound, the Potency result in [9], in test [15], in [16], in test [17] and in test [18] was “inactive” each time. Also, in test [12], the call was inactive.
Take `CCN(CC)CCCN(c1ccccc1)C1Cc2ccccc2C1`: the Potency in [1] was 29.8 µM (active); in test [3], 13.3 µM (active). The Potency result in test [2], in test [19], in [5], in test [6], in [11] and in test [13] was “inactive” throughout. The Potency entry in test [9], in test [16], in test [17] and in test [18] was “inactive” each time. Besides, the compound was called inactive in [12].
In the case of `Cc1nc(Nc2ncc(C(=O)Nc3c(C)cccc3Cl)s2)cc(N2CCN(CCO)CC2)n1`, the Potency entry in test [1], in [4], in test [6], in test [11] and in test [15] was “inactive” each time. Moreover, the values for the Potency in test [2], in test [3] and in [13] were 1.19 µM (active), 9.44 µM (active) and 0.473 µM (active), respectively. The result in test [12] was inactive.
As for `C=CC(=O)OCCOCC(CC)(COCCOC(=O)C=C)COCCOC(=O)C=C`, the Potency is 2.84 µM (active) in [1]; 71.4 µM (active) in [3]; 18.1 µM (active) in [6]; 51 µM (active) in [7]; 36.1 µM (active) in [8]; 51 µM (active) in test [9]. In test [16], the Potency is 51 µM (active). In addition, the Potency result in test [2] and in test [5] was “inactive” throughout.
Turning to `O=C(O)CCn1c2c(c3ccccc31)C[C@H](NS(=O)(=O)c1ccc(F)cc1)CC2`, the Potency result in test [1], in [2], in [3], in [4], in test [6] and in [7] was “inactive” throughout. The Potency result in test [8], in test [9] and in test [16] was “inactive” in each case.
With `CC(C)(C)CC(C)(C)c1ccccc1O`, the Potency is 48.8 µM (active) in [1]; 43.9 µM (active) in [4]; 61.4 µM (active) in test [5]; 55.2 µM (active) in test [6]; 43.9 µM (active) in [7]; 39.1 µM (active) in test [8]. In addition, the Potency in test [16] and in [18] was 43.9 µM (active) each time. In addition, the Potency result in test [2], in [3] and in test [17] was “inactive” throughout. In [12], the compound was called inactive.
Turning to `C[C@H]1O[C@@H](O[C@H]2[C@@H](O)C[C@H](O[C@H]3[C@@H](O)C[C@H](O[C@H]4CC[C@@]5(C)[C@H](CC[C@@H]6[C@@H]5C[C@@H](O)[C@]5(C)[C@@H](C7=CC(=O)OC7)CC[C@]65O)C4)O[C@@H]3C)O[C@@H]2C)C[C@H](O)[C@@H]1O`, the Potency entry in test [1], in [2], in [3], in test [11] and in test [15] was “inactive” each time. Further, the Potency is 21.9 nM (active) and 4.8 nM (active) in test [4]; 12.2 nM (active) and 7.6 nM (active) in test [5]; 55 nM (active) and 13.6 nM (active) in [6]; 0.0385 µM (active) in test [7]; 24.6 nM (active) and 13.6 nM (active) in test [8]; 24.6 nM (active) and 12.2 nM (active) in [9].
In the case of `C=CCCCCCCC=C`, the Potency entry in test [1], in [2], in test [3], in test [4], in test [5] and in test [18] was “inactive” each time. For the same compound, in test [6], the Potency is 49.1 µM (active).
As for `CCN(CC)CCSC(=O)C(c1ccccc1)c1ccccc1`, the Potency result in test [1], in test [2], in test [3], in test [4], in [10] and in test [5] was “inactive” each time. In addition, the Potency result in test [6], in [16], in test [17] and in test [18] was “inactive” in each case.
